# System: FES
# Conditions: concentration: 1 μM,replicates: in singlicate; n = 1
# 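Further: KINOMEscan kinase panel screen.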
row,SMILES,%Inh [%]
1,COc1ccc(Nc2nccc(N3CCC(NC(=O)c4cccc(C#N)c4)C3)n2)cc1 (centres unmarked) [GSK1379730],0
2,C[C@@H](Oc1cc(-n2cnc3cc(-c4cnn(C)c4)ccc32)sc1C(N)=O)c1ccccc1Cl [GSK580432],18
3,O=C(Nc1n[nH]c2cc(-c3ccco3)ccc12)C1CC1 [SB-737447],1
4,COC(=O)Nc1nc2cc(Oc3ccc(NC(=O)Nc4cc(C(F)(F)F)ccc4Cl)cc3)ccc2[nH]1.Cl [GW697465],0
5,Cc1cccc2c(-c3ccncc3)c(-c3ccc(F)cc3)nn12.Cl [GW461487],0
6,O=c1[nH]cc(-c2ccc(O)cc2)c2sc(-c3ccncc3)cc12 [GSK1033723],13
7,COc1cccc(CNC(=O)NC2CCN(c3ccnc(Nc4cc(OC)c(OC)c(OC)c4)n3)C2)c1 (centres unmarked) [GSK1379765],0
8,COc1cccc(OC)c1C(=O)Nc1cccc(-c2nn3ccccc3c2-c2ccnc(Nc3cccc(F)c3)n2)c1 [GSK361065],20
9,CC(=O)Nc1nc2cnc(Nc3cc(NC(=O)c4cccc(CC(C)(C)C#N)c4)ccc3C)nc2s1,0
10,CC(C)S(=O)(=O)N1CCN(Cc2ccc3c(c2)nc(NC(=O)c2ccsc2)n3C[C@H](O)c2ccccc2)CC1 [GW635815],15
11,Cc1ccc(Nc2ccnc(Nc3ccc4c(c3)CS(=O)(=O)C4)n2)cc1O.Cl [GW579362],2
12,Cc1nnc(-c2ccc3occ(-c4ccc(S(C)=O)cc4)c3n2)o1 (centres unmarked),15
13,O=C(Nc1cccc(C(F)(F)F)c1)c1cccc(Oc2ccc3nccn3n2)c1,0
14,CCCC(=O)Nc1n[nH]c2ncccc12 [SB-601436],12
15,C[C@@H]1CNc2c(sc3ccc4nc(-c5ccc(O)cc5)ccc4c23)C(=O)N1,4
16,COC(=O)c1cccc(NC(=O)NC2CCN(c3ccnc(NCc4ccc(F)cc4)n3)CC2)c1 [GSK1379860],1
17,CC(=O)Nc1ccc(-c2cc3ncnc(SCC(=O)O)c3s2)cc1,14
18,NC(=O)c1ccc(-c2cc3ncnc(SCC(=O)O)c3s2)cc1,16
19,C[C@@H]1CCN(C(=O)N2CCCC2)C[C@@H]1N(C)c1ncnc2[nH]ccc12,34

row,SMILES,%Inh [%]
1,CCn1c(-c2nonc2N)nc2cncc(Br)c21 [SB-738004],8
2,Cc1ccc(CC(=O)N2CCc3cc(-c4cn(C)c5ncnc(N)c45)ccc32)cc1 [GSK2634758],0
3,Nc1nccc(-c2ccc3c(N)n[nH]c3c2)n1 [GSK1034945],0
4,COc1cccc(C2=C(Nc3cccc(Cl)c3)C(=O)NC2=O)c1 [SB-341556],0
5,Cc1n[nH]c2cc(Nc3ccnc(Nc4cccc(CN5CCOCC5)c4)n3)ccc12 [GW682569],0
6,Cl.Cl.NC[C@H](CC1CCCCC1)NC(=O)c1ccc(-c2ccnc3[nH]ccc23)s1 [GSK1581428],5
7,COc1cc2c(Nc3ccc(NC(=O)c4ccccc4)cc3)ncnc2cc1OCCCN1CCOCC1 [GSK301329],0
8,C[C@@H](Oc1cc(-n2cnc3ccc(-c4ccncc4)cc32)sc1C(N)=O)c1ccccc1Cl [GSK483724],4
9,NC(=O)Nc1sc(-c2ccc(F)cc2)cc1C(N)=O [GW789449],11
10,CN(c1ccc2c(c1)nc(NCc1ccc(F)cc1)n2C)c1ccnc(Nc2ccc(CS(C)(=O)=O)cc2)n1.Cl [GW813244],0
11,c1ccc(Oc2ccc(Nc3ccnc4ccc(-c5ccccn5)cc34)cc2)cc1 [GW407034],0
12,CS(=O)c1ccc(-c2coc3ccc(-c4n[nH]c(=O)o4)cc23)cc1 (centres unmarked),0
13,CCN1CCN(CCCC(=O)Nc2n[nH]c3nc(-c4ccc(O)cc4)c(Br)cc23)CC1 [SB-731579],0
14,CC(=O)c1c(-c2ccncc2)[nH]c(-c2ccncc2)c1C [GW493036],0
15,CSc1nccc(-c2c(-c3ccc(F)cc3)ncn2CCCN2CCOCC2)n1.Cl [SB-217146],3
16,CN1CCN(CCNc2nc3cc(Oc4ccc(NC(=O)Nc5cc(C(F)(F)F)ccc5F)cc4)ccc3[nH]2)CC1.Cl.Cl [GW768504],9
17,C[C@@H](Oc1cc(-n2cnc3cc(-c4ccncc4)ccc32)sc1C(N)=O)c1ccccc1Cl [GSK479719],18
18,O=C(Nc1cccc(Oc2ccc3nccn3n2)c1)Nc1cccc(C(F)(F)F)c1,2

# System: FGFR1
# Conditions: concentration: 1 μM,replicates: in singlicate; n = 1
row,SMILES,%Inh [%]
1,COc1ccc(Nc2nccc(N3CCC(NC(=O)c4cccc(C#N)c4)C3)n2)cc1 (centres unmarked) [GSK1379730],13
2,C[C@@H](Oc1cc(-n2cnc3cc(-c4cnn(C)c4)ccc32)sc1C(N)=O)c1ccccc1Cl [GSK580432],91.9
3,O=C(Nc1n[nH]c2cc(-c3ccco3)ccc12)C1CC1 [SB-737447],14
4,COC(=O)Nc1nc2cc(Oc3ccc(NC(=O)Nc4cc(C(F)(F)F)ccc4Cl)cc3)ccc2[nH]1.Cl [GW697465],4
5,Cc1cccc2c(-c3ccncc3)c(-c3ccc(F)cc3)nn12.Cl [GW461487],0
6,O=c1[nH]cc(-c2ccc(O)cc2)c2sc(-c3ccncc3)cc12 [GSK1033723],0
7,COc1cccc(CNC(=O)NC2CCN(c3ccnc(Nc4cc(OC)c(OC)c(OC)c4)n3)C2)c1 (centres unmarked) [GSK1379765],0
8,COc1cccc(OC)c1C(=O)Nc1cccc(-c2nn3ccccc3c2-c2ccnc(Nc3cccc(F)c3)n2)c1 [GSK361065],11
9,CC(=O)Nc1nc2cnc(Nc3cc(NC(=O)c4cccc(CC(C)(C)C#N)c4)ccc3C)nc2s1,0
10,CC(C)S(=O)(=O)N1CCN(Cc2ccc3c(c2)nc(NC(=O)c2ccsc2)n3C[C@H](O)c2ccccc2)CC1 [GW635815],12
11,Cc1ccc(Nc2ccnc(Nc3ccc4c(c3)CS(=O)(=O)C4)n2)cc1O.Cl [GW579362],84
12,Cc1nnc(-c2ccc3occ(-c4ccc(S(C)=O)cc4)c3n2)o1 (centres unmarked),0
13,O=C(Nc1cccc(C(F)(F)F)c1)c1cccc(Oc2ccc3nccn3n2)c1,24
14,CCCC(=O)Nc1n[nH]c2ncccc12 [SB-601436],0
15,C[C@@H]1CNc2c(sc3ccc4nc(-c5ccc(O)cc5)ccc4c23)C(=O)N1,14
16,COC(=O)c1cccc(NC(=O)NC2CCN(c3ccnc(NCc4ccc(F)cc4)n3)CC2)c1 [GSK1379860],3
17,CC(=O)Nc1ccc(-c2cc3ncnc(SCC(=O)O)c3s2)cc1,27
18,NC(=O)c1ccc(-c2cc3ncnc(SCC(=O)O)c3s2)cc1,0
19,C[C@@H]1CCN(C(=O)N2CCCC2)C[C@@H]1N(C)c1ncnc2[nH]ccc12,13

row,SMILES,%Inh [%]
1,CCn1c(-c2nonc2N)nc2cncc(Br)c21 [SB-738004],3
2,Cc1ccc(CC(=O)N2CCc3cc(-c4cn(C)c5ncnc(N)c45)ccc32)cc1 [GSK2634758],14
3,Nc1nccc(-c2ccc3c(N)n[nH]c3c2)n1 [GSK1034945],0
4,COc1cccc(C2=C(Nc3cccc(Cl)c3)C(=O)NC2=O)c1 [SB-341556],21
5,Cc1n[nH]c2cc(Nc3ccnc(Nc4cccc(CN5CCOCC5)c4)n3)ccc12 [GW682569],15
6,Cl.Cl.NC[C@H](CC1CCCCC1)NC(=O)c1ccc(-c2ccnc3[nH]ccc23)s1 [GSK1581428],26
7,COc1cc2c(Nc3ccc(NC(=O)c4ccccc4)cc3)ncnc2cc1OCCCN1CCOCC1 [GSK301329],0
8,C[C@@H](Oc1cc(-n2cnc3ccc(-c4ccncc4)cc32)sc1C(N)=O)c1ccccc1Cl [GSK483724],11
9,NC(=O)Nc1sc(-c2ccc(F)cc2)cc1C(N)=O [GW789449],36
10,CN(c1ccc2c(c1)nc(NCc1ccc(F)cc1)n2C)c1ccnc(Nc2ccc(CS(C)(=O)=O)cc2)n1.Cl [GW813244],75
11,c1ccc(Oc2ccc(Nc3ccnc4ccc(-c5ccccn5)cc34)cc2)cc1 [GW407034],0
12,CS(=O)c1ccc(-c2coc3ccc(-c4n[nH]c(=O)o4)cc23)cc1 (centres unmarked),5
13,CCN1CCN(CCCC(=O)Nc2n[nH]c3nc(-c4ccc(O)cc4)c(Br)cc23)CC1 [SB-731579],0
14,CC(=O)c1c(-c2ccncc2)[nH]c(-c2ccncc2)c1C [GW493036],0
15,CSc1nccc(-c2c(-c3ccc(F)cc3)ncn2CCCN2CCOCC2)n1.Cl [SB-217146],0
16,CN1CCN(CCNc2nc3cc(Oc4ccc(NC(=O)Nc5cc(C(F)(F)F)ccc5F)cc4)ccc3[nH]2)CC1.Cl.Cl [GW768504],6
17,C[C@@H](Oc1cc(-n2cnc3cc(-c4ccncc4)ccc32)sc1C(N)=O)c1ccccc1Cl [GSK479719],46
18,O=C(Nc1cccc(Oc2ccc3nccn3n2)c1)Nc1cccc(C(F)(F)F)c1,29

# Source: article PMC5540273 (PLoS ONE, 2017)
